aSyn 5UTR inh: MLPCN primary screen, SNCA 5' untranslated region. alpha-synuclein 5'UTR reporter, inhibitor activity. 0.82% of 300,000 active. inhibition, % (tested at 7.5 µM). AID 1813, 2009; in the data active = inhibition above about 60%; inconclusive = no clear call, values can overlap the other calls;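 note: H4 neuroglioblastoma cells stably carrying SNCA 5'UTR luciferase fusion; 0% = DMSO wells and 100% = positive control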
MITF TRPM1 inh: inhibitors of MITF-dependent TRPM1 promoter reporter, primary screen, cell-based, SK-MEL-5, single point, luciferase | SK-MEL-5 TRPM1 promoter luciferase, 24 h | 0.83% of 330,000 active | inhibition, % at 12.5 µM | AID 488899, 2010;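 active = mean inhibition across replicates of 60% or more, whatever share of single replicates reaches that level; inconclusive = some that reach 60%, reason not given; inactive = mean inhibition across replicates below 60%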
PAX8 reporter: inhibitors of PAX8-driven TPO luciferase reporter, primary screen, RMG-I cells, single concentration. inhibition, % at 12.6 µM. SteadyGlo, 24 h. 1.2% of 360,000 active;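 active = mean replicate inhibition at least 60% with every replicate also reaching 60%; inconclusive = only one of the two criteria is met; inactive = mean below 60% and not all replicates reaching 60%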;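 note: luciferase light reporting Pax8 driven TPO promoter activity; plate controls were median of neutral control wells for no effect and mitoxantrone controls for full effect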
EBV LMP1 NFkB: EBV LMP1-driven NF-kappaB luciferase reporter inhibitors, primary screen, cell-based, luminescence, single point; LMP1-induced NF-kappaB luciferase reporter cells; inhibition, % at 12.5 µM; 0.69% of 350,000 active; AID 504558, 2011; in the data active = inhibition above about 41%; inconclusive = no clear call, values can overlap the other calls;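 note: 0% = neutral control wells and 100% = reference inhibitor control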
Shn3 3UTR inh: reduction of Shn3 3'UTR firefly luciferase signal, primary screen, Schnurri-3 inhibitor project, cell-based, Clone20 osteoblasts, set 2; Clone20 osteoblast Shn3 3'UTR firefly luciferase, 24 h; inhibition, % at 12.5 µM; 0.52% of 360,000 active; AID 588674, 2011;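 active = mean inhibition of at least 75% with every replicate also reaching 75%; inconclusive = mean inhibition at least 75% but some replicate below; inactive = mean inhibition below 75%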;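 note: 0% = median of neutral control wells and 100% = pilot-screen positive control compound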
The depositor's hits bear a star; ? = inconclusive; . = not tested or not shown; ! = repeats disagree. In the library only some 2.1% were active in any assay of this set; here they are far more common.

SMILES | aSyn 5UTR inh | MITF TRPM1 inh | PAX8 reporter | EBV LMP1 NFkB | Shn3 3UTR inh
O=C(NNC1=NC2(CCCC2)Cc2ccccc21)c1cccnc1 | -7 | 5 | 14 | 1 | -15
Nc1ccc2nc(-c3ccc(N)c(Cl)c3)[nH]c2c1 | -115 | -29 | . | -11 | -50
CC(C)(C)c1ccc(C(O)CCCN2CCC(C(O)(c3ccccc3)c3ccccc3)CC2)cc1 (configuration not stated) | 111* | 94* | -18 | -7 | 97*
O=C(O)[C@@H]1CCCC[C@@H]1C(=O)N1CCc2ccccc2C1CN1C(=O)c2ccccc2C1=O (some centres not stated) | 68* | 4 | -1 | -3 | -3
Cc1cc(NC(=O)c2cccc3c2C(=O)N(C2CCCCC2)C3)ccc1Br | 17 | -13 | . | -2 | 9
CCNC(=O)C[C@@H]1CC[C@H]2[C@@H](COc3ccc(NC(=O)Nc4ccc(Cl)cc4)cc3C(=O)N2C)O1 | . | . | 7 | . | .
Cc1ccnc(NC(=O)c2ccccc2NC(=O)c2ccccc2)c1 | -11 | -2 | -5 | 0 | -4
C[C@@H]1CCCCO[C@@H](CN(C)Cc2ccc(Cl)c(Cl)c2)[C@H](C)CN([C@H](C)CO)C(=O)c2cc(NS(=O)(=O)c3ccccc3)ccc2O1 | . | . | 93* | . | .
Cn1c(SCC(=O)O)nnc1-c1cccc(NC(=O)c2cccc3ccccc23)c1 | 0 | 1 | 8 | -10 | -3
COc1ccc(Cl)cc1NC(=O)c1ccc2c(SCC(=O)O)c3c(nc2c1)CCCC3 | -1 | -2 | -18 | -3 | 1
O=C(/C=C/NNC(=O)c1ccccc1O)c1ccccc1 | -13 | -2 | 16 | -10 | -19
COc1ccc2nc(C)cc(N/N=C/c3ccccc3)c2c1 | . | 99* | . | -21 | 19
CCCCCCCCCCCCCCCC[n+]1ccc(/C=N/O)cc1 | . | 78* | 94* | 5 | 58
C=C1C2(C(=O)Nc3ccc(SC(F)F)cc3)CCC(C2)C1(C)C (configuration not stated) | 12 | 2 | 98* | 5 | -4
Cc1cccc(C)c1OCC(=O)OC/C(O)=C(\C#N)c1nc2ccccc2[nH]1 | -18 | -5 | 69* | 2 | 15
CCN(CC)Cc1cc(Nc2ccnc3cc(Cl)ccc23)ccc1O | -21 | 9 | -11 | 57*! | 5
C[C@@H]1CN([C@H](C)CO)C(=O)c2cc(NC(=O)Nc3ccc4c(c3)OCO4)ccc2O[C@@H](C)CCCCO[C@@H]1CN(C)Cc1ccc(C(F)(F)F)cc1 | . | . | 66* | . | .
CC(=O)c1cccc(-c2ccnc3c2CC(C(=O)NCc2ccccc2)O3)c1 (configuration not stated) | . | . | 83* | . | 30
CC(=O)Nc1nc2ccccc2n1Cc1ccccc1C | 67* | 6 | 3 | -34 | -19
CCOC(=O)C1CCN(c2c(NCCCN(CC)Cc3ccccc3)c(=O)c2=O)CC1 | 5 | 1 | . | 10 | -1
CC(C)[C@H](NC(=O)C1CC(=O)N(c2ccc3c(c2)OCCO3)C1)C(=O)NC1CCCC1 (some centres not stated) | -2 | 1 | 8 | 6 | -4
CC1CCCC(C)N1CCCNC(=O)c1cc2c(s1)-c1ccccc1OC2 (configuration not stated) | 70* | 61* | 0 | -29 | -1
Cc1cc(C(=O)Nc2ccc3c(c2)C(=O)N(C)[C@@H]2CC[C@H](CC(=O)NCc4ccc(-c5ccccc5)cc4)O[C@@H]2CO3)no1 | . | . | 80* | . | .
CCc1ccc(Nc2cc(C)nc3ncnn23)cc1 | 11 | 2 | 13 | 10 | 2
CN1C(=O)c2cc(NC(=O)Nc3ccc(F)cc3)ccc2OC[C@H]2O[C@@H](CC(=O)NC3CCC3)CC[C@H]21 | . | . | 62* | . | .
SMILES | aSyn 5UTR inh | MITF TRPM1 inh | PAX8 reporter | EBV LMP1 NFkB | Shn3 3UTR inh
O=C(Cc1nnc(NC(=O)c2ccccc2)s1)N/N=C/c1ccco1 | 9 | 14 | 132* | -8 | -2
Cc1cc(C(=O)Nc2ccc3c(c2)C(=O)N(C)[C@H]2CC[C@H](CC(=O)NCc4ccc(-c5ccccc5)cc4)O[C@H]2CO3)no1 | . | . | 47 | . | .
O=C(N/N=C/c1ccccn1)c1ccc(Br)o1 | 1 | 15 | -15 | 1 | -26
COc1ccc2c3c([nH]c2c1)[C@@H](CO)N(C(=O)C1CCCC1)CC31CN(Cc2nccs2)C1 | . | . | 0 | . | .
CC(C)C(=O)N1CCN(c2ccc(NC(=O)c3ccc([N+](=O)[O-])o3)cc2)CC1 | 35 | 92* | 97* | -21 | 60
COc1ccc(NC(=O)c2cccs2)cc1OC | -48 | -30 | . | -8 | -39
CCOC(=O)/C(=C\c1cccnc1)C(=O)c1cc(C(C)=O)c(Nc2ccccc2)s1 | 83* | 98* | . | 27 | 98*
CC1(C)Cc2ccccc2C(=NC(Cc2c[nH]c3ccccc23)C(=O)O)N1 (configuration not stated) | 5 | 4 | 7 | -3 | 2
Cc1cnc(C(=O)OCC(=O)Nc2ccc(Oc3ccccc3)cc2)cn1 | 39 | -7 | . | 6 | -30
COc1cccc(CNC(=O)C[C@H]2C=C[C@@H](NC(=O)C3CCOCC3)[C@H](CO)O2)c1 | . | . | -3 | . | .
Cn1cnnc1SCC(=O)n1c2ccccc2c2ccccc21 | 13 | -3 | . | 46* | -7
Cc1cccc(C(=O)N2CCN(c3ccc(C(F)(F)F)cn3)CC2)c1C | 13 | 8 | . | 45* | 1
CCN(Cc1ccccc1)C(=O)C1CCN(Cc2sccc2C)CC1 | -22 | 1 | -3 | -8 | 22
C[C@@H]1CN([C@@H](C)CO)C(=O)c2cc(NC(=O)C3CCCCC3)ccc2O[C@H]1CN(C)C(=O)Nc1ccc2c(c1)OCO2 | . | . | -19 | . | .
COc1ccc(C(=O)CSc2nc3ccccc3n2CC(=O)c2ccccc2)cc1 | 15 | -7 | . | -1 | 4
Nc1cc(=O)[nH]c(SCC(=O)c2ccc(O)cc2O)n1 | -12 | 1 | -14 | -15 | -3
CC(=O)N1c2ccc(S(=O)(=O)N3CCC(C(=O)Nc4cccc(C(F)(F)F)c4)CC3)cc2CC1C (configuration not stated) | 18 | 20 | 28 | . | 93*
CCCC(=O)NC1=C(Cl)C(=O)c2ccccc2C1=O | . | 101* | 103* | -7 | 90*
Cc1cc2nc(-c3ccc[nH]c3=O)[nH]c2cc1C | 77* | 39 | 57 | -5 | 19
CC1=NN(c2cccc(C(=O)O)c2)C(=O)/C1=C\C=C\c1ccco1 | -31 | -22 | . | 4 | -33
O=C1[C@@H]2Cc3c([nH]c4ccccc34)C(c3cccc(Br)c3)N2C(=O)CN1C1CCN(Cc2ccccc2)CC1 (some centres not stated) | -4 | 17 | 91* | -14 | 26
